RXFP1 ag = activates the human relaxin receptor RXFP1; Potency, µM (doses to about 57.5 µM), most hits filed as activators; Q9HBX9; HEK293T-RXFP1 cAMP TR-FRET, 30 min; response scale: percent of porcine relaxin response, buffer zero; hit rate 0.3% among 370,000; active = well fitted activation curve with a large enough effect; inconclusive = small, poorly fitted or top-dose-only effect; note: nearly all actives have a fitted effect of over 60% in size
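cAMP rise read by TR-FRET after 30 min, 37C compound exposure (up to 58 uM) in RXFP1-transfected HEK293 cells with Ro 20174 present. EC50 from Hill-equation fits, with 29 nM porcine relaxin as 100% and buffer as basal.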
gsp agonist = agonists of gsp mutant (McCune-Albright syndrome) | gsp mutant cells, cAMP HTRF, 30 min | hit rate 0.13% among 340,000 | Potency, µM (doses to about 76.9 µM), hits mostly activators | AID 624287; active = well fitted activation curve with a large enough effect; inconclusive = small, poorly fitted or top-dose-only effect, or another doubt; inactive = no such curve, though single readings can be large or run the other way; cell line not stated here;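 note: phosphodiesterase inhibitor Ro 20-1724 added with compounds to block cAMP breakdown; nearly all actives have a fitted effect of over 60% in size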
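Cells stably selected in G418 were plated at 2000/well, grown 16-24 hr, then given compounds in DMSO with the PDE inhibitor […] (300 uM solution added) for 30 min at 37C; cAMP was read by HTRF.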
gsp antag = antagonists of gsp mutant (McCune-Albright syndrome); gsp-mutant cells, cAMP HTRF, 30 min; Potency, µM (highest dose often 76.9 µM), usual class: inhibitors; hit rate 0.4% among 340,000; calls by dose curve; cell line not stated here;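 note: intracellular cAMP measured with PDE inhibitor Ro 20-1724 present during compound exposure; nearly all actives have a fitted effect of over 65% in size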
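G418-selected cells were plated in DMEM/10% FBS for 16-24 h at 37C, then treated with compounds plus the PDE inhibitor […] (300 uM solution added) for 30 min at 37C. Intracellular cAMP was measured by HTRF after 30 min lysis at room temperature.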
TSHR antagonist = antagonists of human thyroid stimulating hormone receptor. hit rate 0.2% among 330,000. activity change, negative = inhibition, % at 11.5 µM. P16473. TSHR-expressing cells, TSH-stimulated cAMP HTRF, 2 h; stronger effect = lower value. AID 504810;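 active = activity change below a set negative limit, meaning inhibition stronger than a set level, cut at about -70% in these data; inconclusive = activity change between two set negative limits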
Target sequence (P16473 whole entry, looked up): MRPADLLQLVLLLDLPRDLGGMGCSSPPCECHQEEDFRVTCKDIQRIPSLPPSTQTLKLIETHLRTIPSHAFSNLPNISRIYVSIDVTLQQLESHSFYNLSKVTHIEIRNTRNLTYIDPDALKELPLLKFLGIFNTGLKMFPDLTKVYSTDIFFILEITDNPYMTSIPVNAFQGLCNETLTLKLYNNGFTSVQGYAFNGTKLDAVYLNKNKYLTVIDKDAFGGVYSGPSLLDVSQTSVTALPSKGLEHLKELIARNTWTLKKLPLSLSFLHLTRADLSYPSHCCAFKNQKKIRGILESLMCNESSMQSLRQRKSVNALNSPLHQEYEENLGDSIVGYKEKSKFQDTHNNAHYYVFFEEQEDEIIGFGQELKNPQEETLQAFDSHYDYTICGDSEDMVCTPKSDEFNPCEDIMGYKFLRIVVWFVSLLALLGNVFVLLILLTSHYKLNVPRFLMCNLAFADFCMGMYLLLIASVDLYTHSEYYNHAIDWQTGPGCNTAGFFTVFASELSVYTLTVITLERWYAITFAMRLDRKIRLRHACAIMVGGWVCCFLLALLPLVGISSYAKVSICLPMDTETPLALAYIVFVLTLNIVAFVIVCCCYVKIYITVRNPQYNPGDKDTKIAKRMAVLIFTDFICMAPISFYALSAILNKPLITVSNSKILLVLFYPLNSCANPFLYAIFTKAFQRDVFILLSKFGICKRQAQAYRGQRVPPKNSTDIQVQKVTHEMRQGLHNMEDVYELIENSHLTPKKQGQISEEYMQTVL
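Cell-based HTRF cAMP assay; TSHR cells + compound, TSH EC80 (4nM final), 2 h, 37 deg C. Lysis with anti-cAMP cryptate and cAMP-d2, 30 min RT, read 665/620 nm.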
RXFP1 antag = RXFP1 (human) relaxin receptor antagonism; Q9HBX9; HEK293-RXFP1, relaxin-stimulated cAMP HTRF, 30 min; stronger effect = lower value; activity change, negative = inhibition, % at 57.5 µM; hit rate 0.59% among 350,000; AID 1259400;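 active = activity change of -60% or lower, but not beyond a set lower limit; inconclusive = change between -60% and -40%, or beyond the set limit; inactive = change above -40%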
Numbers stand for hits; . = inactive; ? = inconclusive; / = no result shown; [ ] = remark or other dose. Most compounds without a hit are left out; they make up all but 1% or so of the library.

SMILES	RXFP1 ag	gsp agonist	gsp antag	TSHR antagonist	RXFP1 antag
Cc1ccc2c(c1)-c1cc(C)nn1C(c1cc(Br)ccc1O)N2 (stereo not drawn)	.	/	/	/	-114.0
Cc1ccccc1C(=O)OCc1cc(=O)n2nc(C(C)C)sc2n1	.	/	/	/	.
Cn1c(CNC(=O)c2ccc(Cl)cc2)nnc1SCC(=O)NC1CCCC1	.	.	.	-98	.
COc1ccccc1Nc1c2c(nc3ccc(NC(=O)c4ccccc4F)cc13)CCCC2	.	/	/	/	-66
Cc1nc(NCCc2cnc[nH]2)c2oc3ccccc3c2n1	.	.	.	.	.
CC(C)=C1C2CCC1C(C(=O)Nc1sc(C)c(-c3ccc(C(C)C)cc3)c1C(N)=O)C2C(=O)O (stereo not drawn)	.	.	32µM	.	.
CN(C)c1ccc(CNC(=O)CCn2c(=O)c3cccn3c3ccc(F)cc32)cc1	?	/	/	/	.
CCOc1ccc2[nH]c(=O)c(CN(CCCN3CCOCC3)Cc3nnnn3Cc3ccc(OC)cc3)cc2c1	.	.[15.4 µM]	/	.	.
Cc1cc(C)c(O)c(CN(C)Cc2cc(Cl)cc(Cl)c2O)c1	/	.	.	/	.
N#CC(C#N)=C1C=CC=CN1/C(=C\c1ccco1)C(=O)c1ccc(-c2ccccc2)cc1	.	.	.	.	.
O=c1c2ccccc2n(Cc2c(F)cccc2Cl)c(=O)n1CCc1ccccc1	.	/	/	/	/
COc1ccc(C)cc1NC(=O)C1CCN(S(=O)(=O)c2ccc3c(c2)CCCN3C(C)=O)CC1	.	/	/	/	.
COCCn1ccc2c(OCC(=O)Nc3cc(OC)ccc3OC)cccc2c1=O	.	.	?	.	.
Cc1ccc(O)c(C(=O)c2cc(C#N)c(=O)n(Cc3ccccc3)c2)c1	.	.	.	.	-90.3
O=C(Nc1c(C(=O)N2CCN(c3ccccc3F)CC2)oc2ccccc12)c1ccc(Br)o1	.	/	/	/	.
Cc1ccccc1CS(=O)(=O)c1nnc([C@H](Cc2ccccc2)NC(=O)OC(C)(C)C)o1	.	.	.	?	-67
COc1ccc(CCNc2ncnc3c2oc2ccccc23)cc1OC	.	?	?	-80	.
O=S(=O)(/N=S1\CC=CCN1S(=O)(=O)c1ccccc1)c1ccccc1 (stereo not drawn)	/	.	50µM	/	-110
O=C(NC12CC3CC(CC(C3)C1)C2)c1ccc(-c2ccc(Br)cc2)o1	.	?	.	.	.
CCOC(=O)c1ccccc1NC(=O)C(=O)Nc1ccc2nc3n(c(=O)c2c1)CCCCC3	.	/	/	/	.
N#C/C(=C\c1ccncc1)c1nc2ccccc2o1	.	.[15.4 µM]	.	.	.
Cn1cc([N+](=O)[O-])cc1-c1nc2ccccc2n1C	.	.	.	.	.
Cc1ccc2[nH]cc(C(c3ccccc3)c3ccc(C)s3)c2c1 (stereo not drawn)	.	/	/	/	?
Cc1ccc(C(CNC(=O)Nc2ccc(Cl)cc2)N2CCN(C)CC2)cc1 (stereo not drawn)	.	?	.	.	-84
CCOc1ccc(NC(=O)c2cc(S(=O)(=O)N3CCCCCC3)cn2C)cc1	.	/	/	/	/
SMILES	RXFP1 ag	gsp agonist	gsp antag	TSHR antagonist	RXFP1 antag
COc1ccc(N(CC(=O)Nc2ccc(F)c(F)c2)S(=O)(=O)c2c(C)n[nH]c2C)cc1	.	.	?	.	-86
COc1ccccc1CCNC(=O)C(=O)NCC(c1ccco1)S(=O)(=O)c1cccs1 (stereo not drawn)	.	/	/	/	.
CCc1ccc(CN(Cc2ccco2)C(=O)c2ccc(OC)cc2)cc1	.	/	/	/	-63.3
C[C@H](CO)N1C[C@H](C)[C@@H](CN(C)S(=O)(=O)c2cccc(F)c2)Oc2ncc(Br)cc2C1=O	/	32µM	/	/	.
O=C(Nc1ccc(C(F)(F)F)cc1)C(Cc1ccccc1)n1cccc1 (stereo not drawn)	.	/	/	/	.
CCc1ccc(NC(=O)CN2C(=O)C3CCCN3c3ccc(S(=O)(=O)N(CC)CC)cc32)cc1 (stereo not drawn)	.	/	/	/	.
ON=C(c1ccccc1)c1ccc2c3c(cccc13)CC2	/	.	/	/	-106
Cc1c(C(=O)OCC2CCCO2)[nH]c2c1C(=O)CC(c1ccc(N(C)C)cc1)C2 (stereo not drawn)	.	.	40µM	.	.
N#CC(C#N)=C1C=CC=CN1/C(=C\c1ccco1)C(=O)c1ccc(Cl)cc1	.	.	.	-83.8	?
O=C(NNC(=S)Nc1ccccc1)c1cc(-c2cccnc2)nc2ccccc12	.	.[15.4 µM]	.	.	-60.7
CCN(c1cccc(C)c1)S(=O)(=O)c1ccc(N2CCCCS2(=O)=O)cc1	.	/	/	/	/
CCC1CN(C(=O)NCc2ccccc2)c2ccccc2O1 (stereo not drawn)	.	.[15.4 µM]	.	-72	.
O=C(CN1CCN(C(=O)c2ccccc2)CC1)Nc1ccc(Cl)cc1F	.	.[15.4 µM]	.	-79	.
Cc1c(C(=O)OCc2ccccc2)[nH]c2c1C(=O)CC(c1ccc(N(C)C)cc1)C2 (stereo not drawn)	.	/	/	/	.
Cc1cccc(OCC(=O)Nc2nc3ccc([N+](=O)[O-])cc3s2)c1C	.	.	.	-76	.
COc1ccc(NC(=O)COC(=O)CN2C(=O)NC(C)(C)C2=O)cc1	.	.	.	.	.
COc1ccc(OC)c(NC(=O)N2CC(C)Oc3ccc(C)cc32)c1 (stereo not drawn)	.	/	/	/	?
COc1ccc(C(=O)/C=C2/C(=O)Nc3ccccc32)c(OC)c1	.	.[15.4 µM]	.	.	-86
O=C(c1ccc2c(c1)CCN2S(=O)(=O)c1ccc(Cl)cc1)N1CCN(c2ccccc2)CC1	.	/	/	/	.
O=C(Cc1ccc(F)cc1)Nc1nc(-c2ccc(F)cc2)cs1	.	.[15.4 µM]	.	.	?
CCCCNc1c(-c2cccc(-c3cc(C(C)=O)cs3)c2)nc2ccc(C)cn12	.	/	35.5µM	.	/
COc1ccc(CN(C)CC(O)COc2ccc(-c3ccccc3)cc2)cc1OC (stereo not drawn)	.	.	.	.	-66
CC(C)CCn1c(=O)c2sccc2n2c(CCCC(=O)NCCc3ccccc3)nnc12	.	/	/	/	.
COc1ccc(C(=O)Nc2nc3n(n2)C(c2ccc(Cl)cc2)C=C(c2ccccc2)N3)cc1OC (stereo not drawn)	20µM	/	/	/	.
CCCCNc1c(-c2ccc(-c3cccc(Cl)c3)cc2)nc2ccccn12	.	/	.	.	/
SMILES	RXFP1 ag	gsp agonist	gsp antag	TSHR antagonist	RXFP1 antag
CCOC(=O)C(=O)c1csc(NC=O)n1	/	/	/	/	.
CCN(C(=O)c1cc2c(=O)n3ccccc3nc2n1C)C1CCCCC1	.	?	.	-123	.
O=C(O)CN1C(=O)C=CC1=O	/	.	/	/	.
O=C(Nc1ccccc1)Nc1ncc([N+](=O)[O-])s1	.	.[15.4 µM]	28µM	?	.
O=C(/C=C/c1ccco1)Nc1sc2c(c1C(=O)O)CCC2	.	.	40µM	.	.
CCCCn1c(N2CCC(Cc3ccccc3)CC2)nc2c1c(=O)[nH]c(=O)n2C	.	.	.	.	-90

Screening data (PubChem)
